According to PubChem BioAssay (NCI):
Where “and” joins values, the source holds several entries; their conditions need not be identical. Equal entries are not always repeated. This is part of a sample that, as a whole, favours compounds with a hit. Of some 83,000 tested, about 20% had one in any assay.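 The test compound was applied at a single concentration to cells in 96-well plates for 48 hours, and percent growth was recorded.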 Unmarked numbers belong to inactive results. Calls of active or inactive are those of the source. The calls were made as follows: active = growth percent below 10; inactive = the rest.

Test system: MDA-MB-468 breast
Test: NCI-60 one-dose screen, 48 h (100 = growth as untreated, 0 = no growth, -100 = all killed)
Settings: 10 µM unless noted

CCOC(=O)C/C(C)=N\NC(=O)c1ccncc1
growth: 110%

COc1ccc(NC(=O)/C=C/c2ccc(Cl)c(Cl)c2)cn1
growth: 69.5%

Cn1ccnc1C(=O)/C=C/c1ccc(NC(=O)c2c(F)c(F)c(F)c(F)c2F)cc1
growth: 92.1%

Cc1cc(C)c2c(n1)sc1c(Nc3ccc(O)cc3)ncnc12
growth: 23.8%

C#C[C@@]1(O)[C@@H](CO)O[C@@H](n2cc(F)c3c(N)ncnc32)[C@@H]1O
growth: -46.2% (active)

COc1cc2ncnc(Nc3ccc(S(=O)(=O)Nc4nccs4)cc3)c2cc1OCCCN1CCCC1
growth: 99.2%

COc1ccccc1NS(=O)(=O)c1cccc(C(=O)Nc2ccc(Br)cc2)c1
growth: 3.03% (active)

CCOC(=O)Oc1c(OC)cc(C(=O)O[C@@H]2C[C@@H]3CN4CCc5c([nH]c6cc(OC)ccc56)[C@H]4C[C@@H]3[C@H](C(=O)OC)[C@H]2OC)cc1OC
growth: 98.8%

COc1ccc2c(c1)/C(=C1/S/C(=N/c3nnc(C)s3)NC1=O)C(=O)N2Cc1ccc(Br)cc1
growth: 25.8%

O=c1[nH]c(=O)n(C2OC(CO)C(O)C2O)cc1I (configuration not stated)
growth: 102% and 123%

CCOC(=O)C1=C(C)c2ccc(OC)c(OC)c2C1
growth: 99.4%

CCCCCCCCC1OC1CCCCCCCC(=O)O (configuration not stated)
growth: 89.9%

O=S(=O)(Nc1ccc2c(c1)OC(F)(F)O2)c1ccc(-c2cnc(C3CC3)o2)cc1
growth: 15.3%

COc1cc(OC)cc(C2=C3CC[C@@H]4[C@H](CC[C@]5(C)C(=O)CC[C@@H]45)C3=CC3C(O)c4cccnc4N4C(=O)COC234)c1 (some centres not stated)
growth: 105%

O=C(/C=C/C12c3ccccc3C(c3ccccc31)C1C(=O)NC(=O)C12)c1ccc(F)cc1 (configuration not stated)
growth: -25% (active)

Cc1csc(/N=C(N)/N=C(\N)c2cccc(C#N)c2)n1
growth: 101%

COc1ccc(Nc2nc(N)nc3c(=O)[nH]ccc23)cc1
growth: 118%

NC(N)=NC1CCCCC1
growth: 88.8%

Cc1ccc2c3c(c(=O)[nH]c2c1)C1(C(C#N)=C(N)O3)c2cc(Br)ccc2-c2ccc(Br)cc21
growth: 6.75% (active)

CC(C)(C)c1cc(-n2c(-c3ccc(Cl)cc3)nc3cc(C(=O)Nc4ccc(Cl)cc4)ccc32)n[nH]1
growth: 51.7%

Nc1cccc2cccc([N+](=O)[O-])c12
growth: 109%

CCOP(=O)(O)OP(=O)(O)OCC
growth: 107%

Cc1ccc2[nH]c(-c3ccc(S(C)(=O)=O)cc3)c(/C=N/N=C(N)N)c2c1
growth: 81.1%

COc1ccc(/C=N/C2=C(C#N)C(c3ccccc3)c3c(ccc4ccccc34)O2)cc1 (configuration not stated)
growth: -3.92% (active)

CC(=O)O[C@]1(C)CC[C@H]2[C@H](CNCCc3ccc(Cl)cc3)C(=O)O[C@@H]2C2=C(C)C(=O)C[C@H]21
growth: 47.3%

O=C(Nc1cccc(C(F)(F)F)c1)Nc1ccc(OCc2nnc(-c3ccc(Cl)cc3)o2)c(F)c1
growth: 68.2%

COc1cccc(CNc2c3ccccc3nc3ccccc23)c1
growth: 13.6%

CC1(C)NCCC[C@]2(C)[C@H]3CC[C@@H]4[C@H]5[C@H](C(=O)/C=C/c6ccccn6)CC[C@]5(CO)CC[C@@]4(C)[C@]3(C)CC[C@@H]12
growth: 5.83% (active)

Cc1ccc2[nH]c(=O)c3c(c2c1)OC(N)=C(C#N)C31c2cc(Br)ccc2-c2ccc(Br)cc21
growth: 55.4%

O=C(/C=C/c1cccc(O)c1)c1ccccc1O
growth: 85%

C=C(C)[C@@H]1CC[C@]2(C(N)=O)CC[C@]3(C)[C@H](CC[C@@H]4[C@@]5(C)CC[C@H](OCCC#N)C(C)(C)[C@@H]5CC[C@]43C)[C@@H]12
growth: 72.2%

O=c1cc(-c2ccccc2)[nH]c2ccccc12
growth: 59.5%

Oc1ccccc1N=Cc1ccccc1
growth: 91%

CN1CCN(CCOc2ccc(-c3cnc4c(-c5cccc(F)c5)cnn4c3)cc2)CC1
growth: 65.4%

O=C(N=Nc1c(O)[nH]c2ccccc12)Nc1ccc(Br)cc1
growth: 70.5%

COc1cccc(-c2ccc3c(c2)NC(=O)/C3=C\c2ccc[nH]2)c1
growth: 3.08% (active)

Nc1ccc(CC(=O)O)c(N)c1
growth: 88.5%

CCc1cnc2ccccc2c1/C=C/c1ccc(N(C)C)cc1
growth: 24.9%

Nc1c(C(=O)Nc2ccccc2Cl)sc2nc3c(cc12)CN(Cc1ccccc1)CC3
growth: 102%

COC(=O)c1c2c(c(C)[n+]([O-])c1C)C(=O)C(NCc1ccccc1)=CC2=O
growth: -31.8% (active)

COc1cc(OC)c(C(=O)/C=C/c2ccc(C#N)cc2)c(OC)c1
growth: -6.07% (active)

O=C(Nc1ccc(Cl)cc1)Nc1ccccc1CNc1nc(Nc2ccc(OCCN3CCCC3)cc2)ncc1Cl
growth: -57.4% (active)

CCOC(=O)n1cc(-c2nonc2-c2cn(C)c3ccccc23)c2ccccc21
growth: 13.1%

CCOc1ccc(Nc2nc(-c3ccc4c(c3)NC(=O)CO4)cs2)cc1
growth: 17.8%

C=CC[n+]1c(/C=C2\Sc3ccccc3N2C)sc(-c2ccccc2)c1-c1ccccc1
growth: 1.16% (active)

COC(=O)Cc1cc(COC(C)=O)ccc1C
growth: 108%

O=C(Nc1ccccc1O)c1ccc(NS(=O)(=O)c2cccc3cccnc23)cc1
growth: 49.8%

COc1ccc(-c2cc(-c3ccc(Cl)cc3)nc(SCCCC(=O)NO)n2)cc1
growth: -56.2% (active)

O=C(O)COc1ccc(OCC(=O)O)cc1
growth: 2.23% (active)

CO[C@H]1C[C@@H]2CC[C@@H](C)[C@@](O)(O2)C(=O)C(=O)N2CCCC[C@H]2C(=O)O[C@H]([C@H](C)C[C@@H]2CC[C@@H](OC(=O)C(C)(CO)CO)[C@H](OC)C2)CC(=O)[C@H](C)/C=C(\C)[C@@H](O)[C@@H](OC)C(=O)[C@H](C)C[C@H](C)\C=C/C=C/C=C/1C
growth: 0.224% (active)

CC(C)[C@]12O[C@H]1[C@@H]1O[C@]13[C@]1(O[C@H]1C[C@H]1C4=C(CC[C@@]13C)C(=O)OC4)[C@@H]2OC(=O)CN(C)C
growth: -55.2% (active)

C#Cc1cccc(NC(=O)c2ccc(NC(=O)CCl)cc2)c1
growth: -34.6% [8.25 µM] (active)

CC(=O)OCCOc1cc(Cl)c(Cl)cc1Cl
growth: 93.9%

Cn1c(=O)c2[nH]c(N/N=C/c3ccccc3Br)nc2n(C)c1=O
growth: 115%

CN1CCN(Cc2ccc(NC(=O)c3cncc(C#Cc4c(N)ncc5ccc(C#N)cc45)c3)cc2C(F)(F)F)CC1
growth: 96.1%

COc1cc2c(cc1-c1c(C)noc1C)ncc1nc(C3CCCCC3)n([C@@H](C)COC(F)F)c12
growth: 32.6%

CC(=O)[C@@]1(O)CC[C@H]2[C@@H]3CC[C@@H]4CC(=O)CC[C@]4(C)[C@H]3[C@@H](O)C[C@@]21C
growth: 94.6%

COc1cccc(-c2nc3sccn3c2-c2ccnc(NCCNC(=O)Nc3cccc(C(F)(F)F)c3)n2)c1
growth: 39.6%

C=C1C(=O)O[C@H]2[C@H]1CC/C(Cn1cc(CCC)nn1)=C\CC[C@@]1(C)O[C@@H]21
growth: -31.7% (active)

CNS(=O)(=O)Oc1ccc(-c2ccc3occc3c2)cc1
growth: 91.7%

COc1cc(OC)c(NC(=O)c2cc3ccccc3cc2O)cc1Cl
growth: 75.7%

N/C(=N\N=C\c1cc2ccccc2s1)N/N=C/c1cc2ccccc2s1
growth: 122%

COc1ccc(O)c(N=Nc2nccs2)c1
growth: 17.5%

O=C(/C=C/C=C/c1c(C2CC2)nc2ccccc2c1-c1ccc(F)cc1)c1cccs1
growth: 4.94% (active)

COC1=C(C)C(=O)c2c(c(CCCl)c3n2CCC3OC(C)=O)C1=O (configuration not stated)
growth: 85.5%

OC1CSSC1Cn1cnc2c(Nc3ccc(F)c(Cl)c3)ncnc21 (configuration not stated)
growth: 2.83% (active)

CCN(CC)CCOc1ccc(/C(=C(\C)Cc2ccc(OC)cc2)c2ccc(O)cc2)cc1
growth: -18.7% (active)

Cc1ccc2sc3c(c2c1)OC(N)=C(C#N)C3c1cccc(F)c1 (configuration not stated)
growth: -14.1% (active)

COC(=O)c1c2c(c(C)[n+]([O-])c1C)C(=O)C(NCc1ccc(F)c(Cl)c1)=CC2=O
growth: -18% (active)

Cc1ccc(S(=O)(=O)N/N=C/C2(c3ccccc3)CC2)cc1
growth: 95.8%

COc1ccc(/C(C)=N/NC(=O)CSc2nc3ccccc3c(=O)n2CCc2ccc(S(N)(=O)=O)cc2)cc1
growth: 33.8%

O=c1[nH]nnc2cc(Cl)ccc12
growth: 104%

COc1ccc(C2=NN(C(=O)c3cc(OC)c(OC)c(OC)c3)C(c3ccc(N(C)C)cc3)C2)cc1 (configuration not stated)
growth: 22.7%

Clc1ccc2c(c1)C(c1c[nH]c3ccccc13)(c1c[nH]c3ccccc13)CCO2
growth: 86.5%

O=C(/C=C/c1ccccc1)c1ccc2ccccc2c1
growth: 47.8%

Cc1c(F)cc(C(N)=O)cc1NCC(=O)Nc1ccc([N+](=O)[O-])cc1
growth: 92.4%

CC1=C(C)C(=O)C(Nc2ccccc2)=C(Cl)C1=O
growth: -76% (active)

CN1CCN(CCCOc2ccc3nc(Nc4ccc(Cl)c(C(F)(F)F)c4)ccc3c2)CC1
growth: 69.5%

CCCCCCCCCN1C(=O)/C(=c2\sc3n(c2=O)C2C(NN=3)N(CC)C(=O)N2CC)c2ccccc21 (configuration not stated)
growth: 37.9%

COc1ccc(/C=N/Nc2c3ccccc3nc3ccccc23)cc1
growth: 73.7%

C=CC(=O)N1CCN(c2cccc(Oc3nccc(Nc4nnc(-c5ccc(Br)cc5)s4)n3)c2)CC1
growth: 84.4%

Cc1ccc(CSC(=N)N)cc1C
growth: 104%
